Counter-ions that a name gives are not always drawn. ± gives the standard deviation of the averaged measurements.
Test system: E. coli TESEC Mtb Alr
Experiment: growth (OD600 after 10 h); higher = more growth (less inhibition)
Settings: compound 0.1 mM
Protocol: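 TESEC Mtb Alr E. coli, or the Alr+ wild-type control, in 384-well plates with Prestwick library compounds at 0.1 mM and 1% DMSO, across arabinose induction levels of 1E3 to 1E7 nM. Growth is read as OD600 after 10 h at 37 °C in triplicate biological replicates.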

[1] = arabinose 1000 nM, raw OD600 reference: median of DMSO wells 0.294, cell-free background 0.041
[2] = arabinose 10000 nM, raw OD600 reference: median of DMSO wells 0.264, cell-free background 0.041
[3] = arabinose 100000 nM, raw OD600 reference: median of DMSO wells 0.201, cell-free background 0.041
[4] = arabinose 1000000 nM, raw OD600 reference: median of DMSO wells 0.193, cell-free background 0.041
[5] = arabinose 10000000 nM, raw OD600 reference: median of DMSO wells 0.146, cell-free background 0.041

Compound | growth [1] | growth [2] | growth [3] | growth [4] | growth [5]
CC(=O)N(CC(O)CO)c1c(I)c(C(=O)NCC(O)CO)c(I)c(C(=O)NCC(O)CO)c1I (stereo not given) [Iohexol] | 0.285 ± 0.0098 | 0.276 ± 0.0072 | 0.221 ± 0.043 | 0.195 ± 0.004 | 0.1422 ± 0.0012
CCN(CCCCOC(=O)c1ccc(OC)c(OC)c1)C(C)Cc1ccc(OC)cc1 (stereo not given) [Mebeverine hydrochloride] | 0.231 ± 0.0024 | 0.243 ± 0.0072 | 0.18 ± 0.0066 | 0.125 ± 0.0057 | 0.165 ± 0.0094
O=P(O)(O)C(Cl)(Cl)P(=O)(O)O [Clodronate] | 0.308 ± 0.021 | 0.284 ± 0.005 | 0.188 ± 0.016 | 0.193 ± 0.0024 | 0.14 ± 0.0033
CC(C)NNC(=O)c1ccncc1 [Iproniazide phosphate] | 0.276 ± 0.0095 | 0.27 ± 0.0057 | 0.219 ± 0.033 | 0.188 ± 0.007 | 0.153 ± 0.0052
CN(C)CCCN1c2ccccc2Sc2ccc(Cl)cc21 [Chlorpromazine hydrochloride] | 0.054 ± 0.0094 | 0.04817 ± 5.8e-05 | 0.0531 ± 0.008 | 0.0443 ± 0.00046 | 0.0452 ± 0.00035
CC1(C)O[C@@H]2C[C@H]3[C@@H]4CCC5=CC(=O)CC[C@]5(C)[C@@]4(F)[C@@H](O)C[C@]3(C)[C@]2(C(=O)CCl)O1 [Halcinonide] | 0.283 ± 0.011 | 0.2593 ± 0.0019 | 0.181 ± 0.027 | 0.123 ± 0.0028 | 0.152 ± 0.014
CNC(C)CCC=C(C)C (stereo not given) [Isometheptene mucate] | 0.314 ± 0.0099 | 0.266 ± 0.011 | 0.21 ± 0.025 | 0.177 ± 0.0051 | 0.1478 ± 0.0012
CCCCC1=NC2(CCCC2)C(=O)N1Cc1ccc(-c2ccccc2-c2nnn[nH]2)cc1 [Irbesartan] | 0.227 ± 0.0037 | 0.21 ± 0.011 | 0.121 ± 0.0023 | 0.0979 ± 0.0024 | 0.13 ± 0.0027
